# Assay results as given in PubChem BioAssay AID933 (National Center for Advancing Translational Sciences (NCATS), 2007).
# Results filed as inconclusive are left out. Where a call stands in place of a potency, no number is given. Unmarked numbers belong to inactive results. The source made the active and inactive calls. Calls follow the shape of the dose curve; as a rule, active = well fitted activation curve with a large enough effect in the signal ratio, with a control signal flat; inconclusive = small, poorly fitted or top-dose-only effect, or a change in a side signal; inactive = flat fitted curve, though single readings scatter; the % refers to the signal ratio.
# Molecular target: Thyrotropin receptor (Homo sapiens) (UniProt P16473)
# Sequence (P16473 whole entry, looked up): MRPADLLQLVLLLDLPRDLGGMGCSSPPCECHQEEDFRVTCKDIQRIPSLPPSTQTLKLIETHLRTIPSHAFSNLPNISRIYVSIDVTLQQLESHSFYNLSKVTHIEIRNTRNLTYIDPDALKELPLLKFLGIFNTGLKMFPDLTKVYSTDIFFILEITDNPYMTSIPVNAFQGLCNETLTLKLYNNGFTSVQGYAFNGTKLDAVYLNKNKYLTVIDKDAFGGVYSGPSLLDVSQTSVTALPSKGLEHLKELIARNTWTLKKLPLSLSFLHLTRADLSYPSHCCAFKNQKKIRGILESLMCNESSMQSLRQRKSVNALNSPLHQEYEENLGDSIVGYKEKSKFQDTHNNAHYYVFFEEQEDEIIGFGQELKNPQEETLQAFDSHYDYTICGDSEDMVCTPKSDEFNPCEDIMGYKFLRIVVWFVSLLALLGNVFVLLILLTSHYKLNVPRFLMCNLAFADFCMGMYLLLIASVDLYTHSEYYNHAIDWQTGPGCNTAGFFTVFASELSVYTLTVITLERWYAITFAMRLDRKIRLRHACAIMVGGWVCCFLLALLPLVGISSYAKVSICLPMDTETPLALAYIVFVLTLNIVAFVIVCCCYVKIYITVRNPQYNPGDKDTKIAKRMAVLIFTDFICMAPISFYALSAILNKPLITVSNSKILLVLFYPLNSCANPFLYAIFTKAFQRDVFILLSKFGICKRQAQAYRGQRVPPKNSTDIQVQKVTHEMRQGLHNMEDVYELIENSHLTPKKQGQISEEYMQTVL
# Assay: Secondary Concentration-Response Assay for Agonists of the Thyroid Stimulating Hormone Receptor: HTRF Activity Detection;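 as to activation: HEK 293 cells stably expressing human TSHR with RO 20-1724 phosphodiesterase inhibitor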
# Conditions: HEK293-TSHR cells, cAMP HTRF ratio, 30 min; series mostly up to 91.7 µM
# How it was run: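 Orthogonal confirmation in a separate TSHR-transfected HEK 293 line: cells in medium with 10 % FCS and 100 uM RO 20-1724 got compound for 30 min at room temperature. cAMP was measured by HTRF (d2-cAMP/anti-cAMP antibody), 615/660 nm emission.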
# Potency is read from the fitted curve at half-maximal effect.
SMILES,Potency,activation
COc1ccc(-c2nc3ccccc3c(=O)n2Cc2ccccc2)cc1COc1ccc(NC(C)=O)cc1,8.91 µM (active),–
COc1ccc(C2Nc3ccccc3C(=O)N2c2cccc3ccccc23)cc1COc1c(C)cccc1C (stereo not given),inactive,–
CCN(CC)CCN1C(=O)c2ccccc2NC1c1cccc(F)c1 (stereo not given),inactive,–
COc1ccc(O)c(-c2nc3ccccc3c(=O)n2Cc2ccccc2)c1,inactive,–
COc1ccc(CN(Cc2ccccc2)C(=O)c2ccccc2)cc1COc1ccc(NC(C)=O)cc1,8.91 µM (active),–
C=C(C)Cn1c(-c2ccccc2)nc2ccccc21,–,0.0214% [at 0.00035 µM]
CCSCCOC(=O)C1=C(C)N(C)C(=O)NC1c1cc(OC)ccc1OC (stereo not given),–,1.56% [at 0.00035 µM]
CC1(C)CC(=O)C2=C(C1)OC(N)=C(C#N)C2CCc1ccccc1 (stereo not given),–,-0.482% [at 0.00035 µM]
CN1C(=O)c2ccccc2N(C)C1c1ccc2c(c1)OCO2 (stereo not given),inactive,–
COc1ccc(C2Nc3ccccc3C(=O)N2Cc2ccccc2C)cc1COc1ccc(NC(C)=O)cc1 (stereo not given),inactive,–
COc1ccc(C2Nc3ccccc3C(=O)N2Cc2ccc(Cl)cc2)cc1COc1ccc(NC(C)=O)cc1 (stereo not given),3.16 µM (active),–
COc1ccc(CN(Cc2ccccc2)C(=O)c2ccco2)cc1COc1ccc(NC(C)=O)cc1,15.8 µM (active),–
CN(Cc1ccco1)C(=O)Cn1c(=O)oc2cc(S(=O)(=O)NCc3ccccc3)ccc21,–,0.961% [at 0.00035 µM]
COc1ccc(CN(Cc2ccccc2)C(C)=O)cc1COc1ccc(NC(C)=O)cc1,inactive,–
COc1ccc(C2Nc3ccccc3C(=O)N2c2ccccc2)cc1CSc1ccccn1 (stereo not given),inactive,–
O=C1c2ccccc2NC(c2cc(Br)c3c(c2)OCO3)N1Cc1ccco1 (stereo not given),inactive,–
COC(=O)C1=C(C)NC(=O)NC1c1cn(-c2ccccc2)nc1-c1cccs1 (stereo not given),–,-0.246% [at 0.00035 µM]
COc1ccc(C2Nc3ccccc3C(=O)N2CCO)cc1COc1ccc(NC(C)=O)cc1 (stereo not given),inactive,–

SMILES,Potency,activation
COc1cccc(OCc2cc(C3Nc4ccccc4C(=O)N3Cc3ccco3)ccc2OC)c1 (stereo not given),inactive,–
COc1ccc(N2C(=O)c3ccccc3NC2c2ccc(OC)c(COc3ccccn3)c2)cc1 (stereo not given),inactive,–
CCCC(=O)C1=C(SCC)CC(C)(C)C(C(=O)OC)C1=O (stereo not given),–,0.0277% [at 0.00035 µM]
O=C1c2ccccc2NC(c2cccc(F)c2)N1Cc1ccco1 (stereo not given),inactive,–
COc1cccc(OCc2cc(C3Nc4ccccc4C(=O)N3Cc3ccccc3)ccc2OC)c1 (stereo not given),inactive,–
COc1ccc(-c2nc3cccc(OC)c3c(=O)n2Cc2ccccc2)cc1COc1ccc(NC(C)=O)cc1,inactive,–
COc1ccc(C2Nc3ccc(NC(C)=O)cc3C(=O)N2Cc2ccccc2)cc1COc1ccc(NC(C)=O)cc1 (stereo not given),15.8 µM (active),–
COc1ccc(C2Nc3ccccc3C(=O)N2Cc2cccnc2)cc1COc1ccc(NC(C)=O)cc1 (stereo not given),35.5 µM (active),–
COc1ccc(C(=O)N(Cc2ccccc2)Cc2cccs2)c(O)c1,28.2 µM (active),–
Cc1occc1-c1nnc(SCC(=O)NCc2ccc3c(c2)OCO3)n1CC(C)C,–,0.411% [at 0.00035 µM]
COc1ccc(C2Nc3ccccc3C(=O)N2Cc2ccco2)cc1COc1cccc(NC(C)=O)c1 (stereo not given),inactive,–
COC(=O)C1=C(C)NC(C)=C(C(=O)OC)C1c1ccc(OC(=O)c2ccco2)cc1,–,0.436% [at 0.00035 µM]
COc1ccc(C2Nc3ccccc3C(=O)N2Cc2ccccc2)cc1COc1ccccn1 (stereo not given),inactive,–
Oc1ccccc1-c1cc(C(F)(F)C(F)F)nc(-c2ccccc2)n1,–,0.7% [at 0.00035 µM]
COc1ccc2c(c1OC)C(=O)N1c3ccccc3C(=O)N(Cc3ccco3)C21 (stereo not given),inactive,–
COc1ccc(C2Nc3ccccc3C(=O)N2c2ccccc2F)cc1COc1ccc(NC(C)=O)cc1 (stereo not given),inactive,–
Cc1occc1-c1nnc(SCC(=O)NCc2ccco2)n1CC(C)C,–,0.131% [at 0.00035 µM]
